Measured values from the supplement of paper PMC10127200.
Structures can show the parent of a compound that is named as a salt.

Columns and labels:
Test in all cases: Euclidean distance of Cell Painting phenotypic profile (signed KS, 77 features) to DMSO centroid (dimensionless distance); 5 or 10 uM (library dependent); higher = stronger phenotypic change vs DMSO (phenoactivity)
Conditions in all cases: 48 h
786-O = system: 786-O
Summary of the method: (§1)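 Library compounds were applied at 10 or 5 uM, depending on the library, with 0.1% DMSO final, for 48 h to five cancer lines and a healthy fibroblast line. After staining, cells were imaged confocally at 20X across 9 fields per well, and Harmony extracted 77 features, each scored as a signed Kolmogorov-Smirnov statistic against vehicle wells on the same plate. Phenoactivity is the Euclidean distance between each profile and the median vehicle profile, with profiles first plate-position corrected, correlation-weighted and averaged over replicates at the top dose.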

A549 = system: A549
Summary of the method: as §1

FB = system: FB
Summary of the method: as §1

HEPG2 = system: HEPG2
Summary of the method: as §1

OVCAR4 = system: OVCAR4
Summary of the method: as §1

Row | Compound | Euclidean distance (786-O) | Euclidean distance (A549) | Euclidean distance (FB) | Euclidean distance (HEPG2) | Euclidean distance (OVCAR4)
1 | C[C@H](CSC(=O)c1ccccc1)C(=O)N1C[C@@H](Sc2ccccc2)C[C@H]1C(=O)O [Zofenopril calcium] | 0.845 | 0.393 | 0.787 | 0.559 | 0.93
2 | CN1CCC[C@@H]1Cc1c[nH]c2ccc(CCS(=O)(=O)c3ccccc3)cc12 [Eletriptan HBr] | 0.938 | 0.828 | 1.17 | 0.778 | 1.33
3 | Cc1cc(Nc2cc(N)ncn2)c(=O)n2c1C(=O)NC21CCCCC1 | 0.779 | 0.866 | 1.08 | 0.427 | 1.18
4 | CN[C@@H]1CCc2[nH]c3ccc(C(N)=O)cc3c2C1 [Frovatriptan Succinate] | 1.33 | 0.718 | 0.896 | 0.505 | 1.29
5 | Nc1ccc(S(=O)(=O)Nc2nccs2)cc1 [Sulfathiazole] | 0.815 | 0.811 | 0.62 | 0.824 | 0.818
6 | COCCCOc1cc(C[C@@H](C[C@H](N)[C@@H](O)C[C@H](C(=O)NCC(C)(C)C(N)=O)C(C)C)C(C)C)ccc1OC [Aliskiren Hemifumarate] | 0.778 | 0.371 | 0.622 | 0.506 | 0.752
7 | CC(=O)[C@@]1(O)CC[C@H]2[C@@H]3CCC4=CC(=O)CCC4=C3[C@@H](c3ccc(N(C)C)cc3)C[C@@]21C [Ulipristal] | 0.949 | 1.22 | 1.05 | 1.13 | 0.761
8 | COC(=O)C[C@](O)(CCCC(C)(C)O)C(=O)O[C@@H]1C(OC)=C[C@]23CCCN2CCc2cc4c(cc2[C@H]13)OCO4 [Homoharringtonine] | 3.57 | 3.34 | 4.13 | 3.18 | 3.7
9 | COc1ccc2[nH]c([S@@+]([O-])Cc3ncc(C)c(OC)c3C)nc2c1 [Esomeprazole sodium] | 0.925 | 0.792 | 0.681 | 1.32 | 0.926
10 | Cc1oncc1C(=O)Nc1ccc(C(F)(F)F)cc1 [Leflunomide] | 2.25 | 2.41 | 2.37 | 1.3 | 2.17
11 | CC1(C)C[C@@H]1C(=O)N/C(=C\CCCCSC[C@H](N)C(=O)O)C(=O)O [Cilastatin] | 0.899 | 0.574 | 1.49 | 0.578 | 0.796
12 | COC(=O)C1=C(C#N)NC(C)=C(C(=O)OC(C)C)C1c1cccc([N+](=O)[O-])c1 (stereo not given) [Nilvadipine] | 1.2 | 0.818 | 1.19 | 0.907 | 1.34
13 | C=C1C(=O)O[C@@H]2/C=C(\C)CC/C=C(\C)CC[C@@H]12 [Costunolide] | 1.27 | 0.924 | 1.01 | 1.29 | 0.93
14 | O=C(/C=C/C=C/c1ccc2c(c1)OCO2)N1CCCCC1 [Piperine] | 1.7 | 0.714 | 1.06 | 0.563 | 1.49
15 | CN(C)CCOC(c1ccccc1)c1ccccc1 [Diphenhydramine HCl] | 0.916 | 0.411 | 0.777 | 0.793 | 0.518
16 | CN1CCN(C(c2ccccc2)c2ccccc2)CC1 [Cyclizine 2HCl] | 1.05 | 0.919 | 1.58 | 0.689 | 1.37
17 | CCOC(=O)c1ncn2c1CN(C)C(=O)c1cc(F)ccc1-2 [Flumazenil] | 1.08 | 0.73 | 1.11 | 0.383 | 0.959
18 | Cc1ccsc1C(=CCCN1CCC[C@@H](C(=O)O)C1)c1sccc1C [Tiagabine] | 0.676 | 0.377 | 0.779 | 0.574 | 1.14
19 | COc1cc2ccc(=O)oc2cc1O [Scopoletin] | 1.25 | 0.713 | 0.934 | 0.82 | 1.3
20 | CNC(=O)c1ccc(Nc2ncc(C(F)(F)F)c(NCc3nccnc3N(C)S(C)(=O)=O)n2)cc1 | 1.58 | 1.6 | 2.06 | 0.842 | 1.85
